Consider 57 compounds from PubChem BioAssay AID2057 (The Scripps Research Institute Molecular Screening Center, 2009).

Values joined by “and” are separate entries in the source; they are usually repeats but may differ in a detail not shown here. Identical values can stand only once. About 2,100 (0.66%) of roughly 320,000 compounds were called active.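 Rule for the calls: active = inhibition above the mean inhibition of all tested compounds plus 3 SD, set per campaign (cut at about 40% in these data); inactive = the rest.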 Shown is part of a subset that was picked to be rich in actives. More than one record can exist for a structure, and the calls need not agree.

Induced myeloid leukemia cell differentiation protein Mcl-1 (Homo sapiens), sequence (Q07820 whole entry, looked up): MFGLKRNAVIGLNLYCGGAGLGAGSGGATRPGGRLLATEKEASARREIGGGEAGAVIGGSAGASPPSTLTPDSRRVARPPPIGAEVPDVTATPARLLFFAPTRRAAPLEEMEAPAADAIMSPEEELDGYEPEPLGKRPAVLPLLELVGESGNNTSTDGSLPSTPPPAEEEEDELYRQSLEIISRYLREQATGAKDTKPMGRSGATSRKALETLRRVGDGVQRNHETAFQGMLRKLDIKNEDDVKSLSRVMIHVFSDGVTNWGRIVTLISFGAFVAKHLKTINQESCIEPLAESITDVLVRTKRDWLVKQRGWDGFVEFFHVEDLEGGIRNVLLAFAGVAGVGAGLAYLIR

This assay concerns the target Induced myeloid leukemia cell differentiation protein Mcl-1 (Homo sapiens) (UniProt Q07820). Put plainly: inhibitors of MCL1 binding to BIM-BH3, primary screen, biochemical, fluorescence polarization (AID 2057).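 Note: 0% = DMSO wells and 100% = unlabeled Bim-BH3 peptide control; higher means more loss of mP so more displacement of Bim peptide.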 The conditions noted are these: GST-MCL1 / FITC-Bim-BH3 fluorescence polarization; at 10.9 µM; stronger effect = higher value.
For `COc1ccc(CN2CC(C(=O)NC3CCCCC3)CC2=O)cc1` (configuration not stated), the inhibition was 1.62% (inactive).
In the case of `c1ccc2c(c1)CSc1sccc1C2=C1CCNCC1`, the inhibition was 8.84% (inactive).
With `COC(=O)c1ccc(SCc2ccccc2)nc1` the figure was 11.2% (inactive); with `CCC1SC2=NCCN2C1(O)c1ccc(Cl)cc1` (configuration not stated), 7.57% (inactive); with `CCCSC(=S)NC1CCS(=O)(=O)C1` (configuration not stated), 2.09% (inactive).
For `CCSc1nc2sc3c(c2c(=O)[nH]1)CC(C)(C)OC3` the value was 7.1% (inactive); for `Cc1cc(C)cc(NC(=O)NCc2ccccn2)c1`, 1.97% (inactive); for `O=c1[nH]c(=O)c2nc3ccccc3nc2[nH]1`, 40.2% (active).
For `O=C(Cn1cnc2ccccc21)Nc1ccccc1-c1ccccc1` the value was 6.02% (inactive).
For the compound `Cn1cccc1/C=C1\SC(=O)N(CC(=O)Nc2ccc(F)cc2)C1=O`, the inhibition was -0.64% (inactive).
With `O=C(NN1C(=O)C2C(C1=O)C1C=CC2C12CC2)c1ccccc1Cl` (configuration not stated) the figure was 1.2% (inactive); with `COC(=O)C(C)Sc1ccc2nnc(-c3cccc(F)c3)n2n1` (configuration not stated), -5.54% (inactive); with `Nc1cc(N2CCCCCC2)c2nonc2c1[N+](=O)[O-]`, 48% (active).
For `CCCCC(NC(=O)c1cccc(Br)c1)C(=O)O` (configuration not stated) the value was -0.19% (inactive).
`COc1ccc(-c2cc(C(=O)N(C)Cc3ccccc3)c3ccccc3n2)cc1`: the inhibition is -5.9% (inactive).
With `CC1=NN(C(C)C)C(=O)C1` the figure was -2.13% (inactive); with `COc1cc2c(cc1OC)C(=O)NCC(C)(C)O2`, 5.06% (inactive); with `COC(=O)/C=C\C(=O)Nc1cccc([N+](=O)[O-])c1`, 2.27% (inactive).
`CCOc1ccccc1NC(=S)N1CCN(c2cccc(C)c2C)CC1`: the inhibition was 4.81% (inactive).
With `Cc1ccc(C2Nc3cccc4cccc(c34)N2)cc1` the figure was 53.9% (active); with `COCc1c(N)c(C)nc(Cl)c1C#N`, 8.83% (inactive).
With `Fc1cccc(Cl)c1CSc1ccc(-c2ccco2)nn1` the figure was 17.6% (inactive).
With `CCC(=O)c1ccc(OCC(=O)Nc2ccc(N3CCCCC3)cc2)cc1` the figure was 0.81% (inactive).
On to `O=c1[nH]c2ccccc2n2c(-c3ccccc3)nnc12`, for which the inhibition is 57% (active).
Take `Cc1sc(NC(=S)NC(=O)c2cccs2)nc1-c1ccc(CC(C)C)cc1`: the inhibition is -5.44% (inactive).
For `O=C(CCCn1c(SCC(=O)c2ccccc2)nc2ccccc2c1=O)NCC1CCCO1` (configuration not stated) the value was 0.98% (inactive); for `C=CCNc1nnc(SCC(=O)N2CCCCC2)c2ccccc12`, 120% (active).
For `CC[C@@H](C)[C@H](NC(=O)CCc1c(C)c2cc3c4c(oc3c(C)c2oc1=O)CCCC4)C(=O)O` the value was 8.32% (inactive); for `Cc1cc(/C=C2\SC(=O)N(C)C2=O)c(C)n1-c1cccc(C(=O)O)c1`, 10.5% (inactive).
Consider `CC(C)OC(=O)CN1C(=O)C(=O)c2ccccc21`, for which the inhibition was 3.82% (inactive).
For `CCOC(=O)c1ccc[n+](CC(=O)Nc2ccccc2OC(F)F)c1` the value was -5.72% (inactive); for `Cn1cnc2c1c(=O)n(Cc1ccccc1C#N)c(=O)n2C`, 2.03% (inactive).
For `CC12CCC(C(=O)N(c3cccc(Cl)c3)C1=O)C2(C)C` (configuration not stated), the inhibition is 4.99% (inactive).
As to `C=C(C)CSc1nnc(-c2ccc(C)cc2)n1N`, the inhibition was -0.24% (inactive).
For `COc1ccc(Cl)cc1NC(=O)CCS(=O)(=O)c1ccc(Br)cc1` the value was 42.9% (active); for `CCOC(=O)c1cc(C#N)c(N2CCCCC2)nc1-c1ccccc1`, 2.02% (inactive); for `O=C(COC(=O)c1cccc(Br)c1)Nc1cccc2c1C(=O)c1ccccc1C2=O`, -1.24% (inactive).
With `O=C(N/N=C\c1cc(Br)c(Br)o1)C1COc2ccccc2O1` (configuration not stated) the figure was 10.5% (inactive); with `O=C(N/N=C/c1cc(Cl)cc([N+](=O)[O-])c1O)C(O)(c1ccccc1)c1ccccc1`, 9.22% (inactive).
Take `COc1ccc(Nc2ccc([N+](=O)[O-])cn2)cn1`: the inhibition is 48.7% (active).
Take `O=C(OCC1O[C@@H](OC(=O)c2cc(O)c(O)c(O)c2)[C@@H](OC(=O)c2cc(O)c(O)c(O)c2)[C@@H](OC(=O)c2cc(O)c(O)c(O)c2)[C@@H]1OC(=O)c1cc(O)c(O)c(O)c1)c1cc(O)c(O)c(O)c1` (some centres not stated): the inhibition is 74.8% (active).
For `O=c1c2ccccc2oc2nc(C3CCCCC3)n(Cc3ccco3)c(=O)c12` the value was 2.28% (inactive).
With `Cc1c(C)c(C)c(S(=O)(=O)N2CCC3(CC2)OCCO3)c(C)c1C` the figure was 6.11% (inactive); with `CNC(=O)c1cccc2nc3ccccc3nc12`, 2.56% (inactive); with `CC(=O)N1CCC(C(=O)OCc2ccc(Cl)cc2)(c2ccccc2)CC1`, 7.68% (inactive).
As to `COc1ccc(NC(=O)CN(C)C(=O)c2cc(-c3ccc(C)o3)nc3ccccc23)cc1`, the inhibition is 4.98% (inactive).
With `O=C(OCC1OC(Oc2ccc(O)cc2)C(O)C(O)C1O)c1ccccc1` (configuration not stated) the figure was -1.58% (inactive).
With `CCC1CCCCN1C(=S)Nc1ccc(SC(F)F)cc1` (configuration not stated) the figure was 7.19% (inactive); with `O=C(COC(=O)/C=C/c1ccc(S(=O)(=O)N2CCCCCC2)cc1)NCc1ccccc1Cl`, 5.88% (inactive).
With `COC(=O)[C@H]1[C@H]2C[C@H]3c4[nH]c5ccccc5c4CCN3C[C@@H]2CC[C@@H]1O` the figure was 2.37% (inactive) and 78.5% (active); with `CN(CC(=O)NC1CCN(Cc2ccccc2)CC1)S(=O)(=O)c1ccc(Cl)s1`, 3.17% (inactive); with `CC1CCCN(C(=O)c2cc(-c3ccco3)nc3ccccc23)C1` (configuration not stated), 7.17% (inactive).
In the case of `O=C(O)C1C2CC2CN1C(=O)c1ccc(Cl)cc1Cl` (configuration not stated), the inhibition was 0.95% (inactive).
For `Cc1csc(NC(=O)CSc2nc(=O)n(CCCN(C)C)c3c2CCC3)n1` the value was -0.83% (inactive); for `CCN(CC)C(=O)Oc1ccc(Br)cc1C(=O)Nc1ccc(F)c(Cl)c1`, 1.92% (inactive); for `CCCC[C@@H]1CN=C(N)N1CCc1cc(C(F)(F)F)cc(C(F)(F)F)c1`, 10.6% (inactive).
With `COc1ccc2[nH]c(C)c(CCN(Cc3cccs3)C(=S)Nc3ccccc3OC)c2c1` the figure was 65.3% (active).
